Test results: the supplement of paper PMC10127200
Where a name gives a salt, the structure may show the parent alone.

Experiments:
Assay in all cases: Euclidean distance of Cell Painting phenotypic profile (signed KS, 77 features) to DMSO centroid (dimensionless distance); 5 or 10 uM (library dependent); higher = stronger phenotypic change vs DMSO (phenoactivity)
Conditions in all cases: 48 h
786-O = system: 786-O
Procedure, shortened: (§1)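 Five cancer lines and a healthy fibroblast line received library compounds at 10 or 5 uM (library-dependent, 0.1% DMSO final) for 48 h. Stained cells were imaged confocally at 20X (9 fields/well). Harmony extracted 77 features, each scored as a signed Kolmogorov-Smirnov statistic against same-plate vehicle wells. Profiles were plate-position corrected, correlation-weighted and replicate-averaged at the top dose. Phenoactivity is the Euclidean distance from each profile to the median vehicle profile.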

A549 = system: A549
Procedure, shortened: as §1

DU145 = system: DU145
Procedure, shortened: as §1

FB = system: FB
Procedure, shortened: as §1

HEPG2 = system: HEPG2
Procedure, shortened: as §1

OVCAR4 = system: OVCAR4
Procedure, shortened: as §1

Structure (SMILES)	Euclidean distance (786-O)	Euclidean distance (A549)	Euclidean distance (DU145)	Euclidean distance (FB)	Euclidean distance (HEPG2)	Euclidean distance (OVCAR4)
COc1cc2nc(N(C)CCCNC(=O)C3CCCO3)nc(N)c2cc1OC (centres undefined) [Alfuzosin HCl]	0.985	0.664	0.632	0.744	0.675	0.907
CCN(CC)CCCC(C)Nc1ccnc2cc(Cl)ccc12 (centres undefined) [Chloroquine Phosphate]	3.74	3.04	2.7	4.77	3.32	3.09
Cc1c(-c2ccccc2)oc2c(C(=O)OCCN3CCCCC3)cccc2c1=O [Flavoxate HCl]	0.908	2.27	1.73	2.91	0.927	1.61
CC1(C)OC[C@@H](COC(=O)CCc2ccc(OC[C@@H](O)CNCCNC(=O)N3CCOCC3)cc2)O1 [Landiolol hydrochloride]	1.18	0.835	1.25	1.04	0.692	1.25
CC(c1cc2ccccc2s1)N(O)C(N)=O (centres undefined) [Zileuton]	1.8	0.949	0.621	1.2	1.12	1.11
COc1cc(CNC(=O)CCCCC=CC(C)C)ccc1O [Capsaicin(Vanilloid)]	1.06	1.47	1.35	0.876	0.778	1.44
CCNC(=O)[C@H]1O[C@@H](n2cnc3c(N)nc(NCCc4ccc(CCC(=O)O)cc4)nc32)[C@H](O)[C@@H]1O	0.618	0.662	0.916	0.846	0.636	0.752
C[C@]12C[C@H](O)[C@H]3[C@@H](CCC4=CC(=O)CC[C@@]43C)[C@@H]1CC[C@@H]2C(=O)CO [Corticosterone]	1	1.47	1.47	1.15	0.619	1.04
Cc1cc(/C=C/c2ccc3cc(N(C)C)ccc3[n+]2C)c(C)n1-c1ccccc1 [pyrvinium]	5.7	4.29	5.05	6.77	3.9	5.35
O=C(CO)[C@@H](O)[C@H](O)[C@H](O)CO [Fructose]	1.08	0.996	0.637	0.813	0.424	1.17
Cc1coc2c1C(=O)C(=O)c1c-2ccc2c(C)cccc12 [Tanshinone I]	1.41	0.593	1.07	1.35	1.25	1.18
NC(=O)c1cn(Cc2c(F)cccc2F)nn1 [Rufinamide]	1.34	1.42	0.931	1.23	0.473	1.4
CC(=O)CCCCn1c(=O)c2c(ncn2C)n(C)c1=O [Pentoxifylline]	1.07	0.613	1.06	1.39	0.754	1.67
COC(=O)c1ccc(O)cc1 [Methyl 4-hydroxybenzoate]	0.944	0.453	0.654	0.862	0.627	1.19
CCN(CC)CCOC(=O)c1ccc(N)cc1 [Procaine HCl]	0.661	0.741	0.744	0.877	0.478	0.916
C[C@H]1CNCCCN1S(=O)(=O)c1cccc2cncc(F)c12 [Ripasudil (K-115) hydrochloride dihydrate]	2.28	0.784	2.78	2.01	1.34	1.12
CCCCN1CCCC[C@H]1C(=O)Nc1c(C)cccc1C [Levobupivacaine HCl]	1.01	1.33	0.6	0.871	0.852	1.49
c1ccc(CN(CC2=NCCN2)c2ccccc2)cc1 [Antazoline HCl]	1.19	0.647	0.893	1.02	0.685	1.02
CN(C)CCc1c[nH]c2ccc(Cn3cncn3)cc12 [Rizatriptan Benzoate]	1.43	1.08	1.46	2.54	1.06	2.42
CN(C)CCN(Cc1ccccc1)c1ccccn1 [Tripelennamine HCl]	1.42	0.863	0.966	1.05	0.581	1.72
Nc1ccccc1NC(=O)c1ccc(CNC(=O)OCc2cccnc2)cc1 [Entinostat (MS-275)]	3.47	2.57	2.22	3.25	2.93	2.57
O=C(NCc1cccc(O)c1)Nc1nc(-c2ccncc2)cs1	1.82	1.54	3.26	3.61	1.47	1.88
COC(=O)N[C@H](C(=O)N1CCC[C@H]1C(=O)Nc1ccc([C@@H]2CC[C@@H](c3ccc(NC(=O)[C@@H]4CCCN4C(=O)[C@@H](NC(=O)OC)C(C)C)cc3)N2c2ccc(C(C)(C)C)cc2)cc1)C(C)C [Ombitasvir (ABT-267)]	1.9	1.76	1.29	1.1	1.24	1.26
C=CCNC(N)=S [Allylthiourea]	1.12	0.909	0.907	0.873	0.823	1.54
